PubChem BioAssay
Active and inactive are the calls of the source. Unless noted, no rule for the calls is given here.

What was measured:
[1] = HepG2 liver cancer cell viability effects, profiling panel, resazurin fluorescence, 24 h, PK04 Diversity Set (AID 1172); conditions: higher = more signal
[2] = basal S. cerevisiae growth modulation, no modifier, primary screen, OD600, strain BY4716, 24 h, basal condition (AID 1173); conditions: OD600, 24 h, higher = more signal, called active from +8 up or from −8 down
[3] = MM1S myeloma cell viability, profiling panel, resazurin fluorescence, basal, 24 h, PK04 Diversity Set (AID 1174); conditions: higher = more signal, called active from +8 up or from −8 down;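 also: MM1S multiple myeloma cell line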
[4] = target: Dihydroorotate dehydrogenase (quinone), mitochondrial (Plasmodium falciparum (isolate 3D7)) (UniProt Q08210); test: PfDHODH enzyme inhibitors, primary screen, biochemical, C-terminal His tag, absorbance 600 nm (AID 1175); conditions: DCIP absorbance 600 nm, higher = more signal, called active from +8 up or from −8 down;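 also: recombinant parasite enzyme with a five histidine tag at its C terminus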
[5] = S. cerevisiae RM11-1a growth modifiers, primary screen, strain RM11-1a, OD600, basal, 24 h (AID 1177); conditions: OD600, 24 h, higher = more signal, called active from +8 up or from −8 down;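 also: cultures grown under basal conditions with no added stressor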
[6] = E. coli acrAB mutant growth effects, primary screen, E. coli filamentation inducers, strain DRC39, OD650, 24 h (AID 1178); conditions: higher = more signal, called active from +8 up or from −8 down;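 also: growth measured as culture turbidity by optical density at 650 nm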
[7] = E. coli acrAB mutant growth effects, primary screen, E. coli filamentation inducers, strain DRC39, OD650, 48 h (AID 1179);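 also: screen aims at cell division blockers that make cells filament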; conditions: E. coli DRC39 delta-acrAB growth, higher = more signal, called active from +8 up or from −8 down
[8] = RPMI8226 myeloma cell viability, profiling panel, resazurin fluorescence, basal, 24 h, PK04 Diversity Set (AID 1180); conditions: higher = more signal;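 also: RPMI8826 multiple myeloma cell line at 5000 cells per well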
[9] = target: E3 ubiquitin-protein ligase XIAP (Homo sapiens) (UniProt P98170); test: XIAP binders, primary screen, biophysical, small-molecule microarray, fluorescence 635 nm (AID 1181); conditions: small-molecule microarray binding, higher = more signal;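 also: score merges 667 nm emission and signal to noise over triplicate slides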
[10] = test system: XIP peptide (Xip251-270) binding; test: small-molecule binders of XIP peptide, primary screen, biochemical, small-molecule microarray, fluorescence 635/667 nm, 0.1 µg/mL protein (AID 1182); conditions: fluorescent protein binding, 635 nm, higher = more signal, called active from +8 up or from −8 down
XIP peptide (Xip251-270) = test: small-molecule binders of XIP peptide, primary screen, biochemical, small-molecule microarray, fluorescence 635/667 nm, 0.5 µg/mL protein (AID 1183); conditions: small-molecule microarray binding, fluorescence 635 nm; higher = more signal
[11] = Plasmodium falciparum growth inhibition, primary screen, strain 3D7, DAPI fluorescence, 100 nL (AID 1184);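 also: parasites grown inside human red blood cells in medium with human serum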; conditions: P. falciparum 3D7 growth, 3 d, higher = more signal
[12] = target: Homeobox protein Hox-A13 (Mus musculus) (UniProt Q62424); test: inhibitors of HoxA13-DNA binding, primary screen, biochemical, fluorescence polarization, labeled oligonucleotide (AID 1185); conditions: 15 min, higher = more signal, called active from +8 up or from −8 down
[13] = inhibitors of hydroxyurea-induced Chk1 phosphorylation, primary screen, imaging, HeLa, phospho-Chk1 antibody, percent positive cells (AID 1186); conditions: hydroxyurea-induced phospho-Chk1 immunofluorescence imaging, higher = more signal
[14] = inhibitors of hydroxyurea-induced Chk1 phosphorylation, primary screen, imaging, HeLa, phospho-Chk1 nuclear intensity (AID 1187); conditions: hydroxyurea-induced phospho-Chk1 immunofluorescence imaging, higher = more signal

E3 ubiquitin-protein ligase XIAP (Homo sapiens), sequence (P98170 whole entry, looked up): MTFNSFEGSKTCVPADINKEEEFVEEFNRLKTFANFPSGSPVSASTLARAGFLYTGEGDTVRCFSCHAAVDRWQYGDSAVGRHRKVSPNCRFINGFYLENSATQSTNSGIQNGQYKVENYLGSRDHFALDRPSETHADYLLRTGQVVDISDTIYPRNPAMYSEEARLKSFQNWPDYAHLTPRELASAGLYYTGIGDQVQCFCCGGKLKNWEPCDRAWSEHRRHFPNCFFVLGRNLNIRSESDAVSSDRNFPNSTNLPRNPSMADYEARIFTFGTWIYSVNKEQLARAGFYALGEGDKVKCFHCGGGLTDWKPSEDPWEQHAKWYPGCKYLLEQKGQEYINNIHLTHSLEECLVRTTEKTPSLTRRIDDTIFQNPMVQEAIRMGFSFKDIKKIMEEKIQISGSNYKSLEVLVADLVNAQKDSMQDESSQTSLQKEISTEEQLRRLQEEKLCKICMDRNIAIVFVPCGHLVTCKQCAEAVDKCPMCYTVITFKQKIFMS
Dihydroorotate dehydrogenase (quinone), mitochondrial (Plasmodium falciparum (isolate 3D7)), sequence (Q08210 whole entry, looked up): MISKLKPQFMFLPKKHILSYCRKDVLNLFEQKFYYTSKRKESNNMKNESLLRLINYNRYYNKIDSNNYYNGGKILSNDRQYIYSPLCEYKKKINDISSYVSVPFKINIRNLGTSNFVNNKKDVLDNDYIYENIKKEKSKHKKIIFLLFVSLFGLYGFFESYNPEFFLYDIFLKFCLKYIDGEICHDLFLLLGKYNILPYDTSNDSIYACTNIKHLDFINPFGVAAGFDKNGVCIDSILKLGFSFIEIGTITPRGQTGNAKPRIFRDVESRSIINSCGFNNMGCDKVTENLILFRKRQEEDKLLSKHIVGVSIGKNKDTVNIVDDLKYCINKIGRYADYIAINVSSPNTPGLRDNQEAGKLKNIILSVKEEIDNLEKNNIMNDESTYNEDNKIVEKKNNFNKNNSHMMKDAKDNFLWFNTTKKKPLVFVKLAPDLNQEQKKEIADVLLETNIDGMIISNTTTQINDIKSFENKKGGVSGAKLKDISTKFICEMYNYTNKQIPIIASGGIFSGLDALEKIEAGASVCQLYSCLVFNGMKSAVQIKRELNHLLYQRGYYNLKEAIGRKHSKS
Homeobox protein Hox-A13 (Mus musculus), sequence (Q62424 whole entry, looked up): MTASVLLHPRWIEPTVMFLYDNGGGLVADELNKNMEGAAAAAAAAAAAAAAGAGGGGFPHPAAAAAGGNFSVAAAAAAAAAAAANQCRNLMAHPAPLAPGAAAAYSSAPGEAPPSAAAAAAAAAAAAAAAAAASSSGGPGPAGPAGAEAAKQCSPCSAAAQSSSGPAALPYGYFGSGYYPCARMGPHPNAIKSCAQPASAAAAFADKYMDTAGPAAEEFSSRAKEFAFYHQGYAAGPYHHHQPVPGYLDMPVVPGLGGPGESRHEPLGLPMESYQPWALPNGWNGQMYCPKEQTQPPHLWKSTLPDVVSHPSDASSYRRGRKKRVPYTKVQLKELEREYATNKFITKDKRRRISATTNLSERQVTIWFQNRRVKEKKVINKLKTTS

Compound	z-score [1]	z-score [2]	z-score [3]	composite z-score [4]	z-score [5]	z-score [6]	z-score [7]	z-score [8]	composite z-score [9]	composite z-score [10]	composite z-score (XIP peptide (Xip251-270))	z-score [11]	z-score [12]	z-score [13]	z-score [14]
C=CCC(OC(C)=O)[C@@H]1[C@@H](N(Cc2ccc(-c3ccccc3)cc2)C(=O)c2ccc(C)cc2)c2cc(OCCCO)ccc2N1C(=O)c1ccc(-c2ccccc2)cc1 (stereo not given in full)	2.15	-1.71 (inactive)	1.55 (inactive)	-1.08 (inactive)	-3.45 (inactive)	2.05 (inactive)	1.27 (inactive)	1.51	-0.467	-0.0684 (inactive)	-0.322	-2.66	-1.35 (inactive)	0.0807 (inactive)	0.582 (inactive)
CC(C)[Si]1(C(C)C)O[C@@H](c2ccccc2)c2cc(C3CC3)nc(-c3ccc(Oc4ccccc4)cc3)c21	1.08	-0.225 (inactive)	1.35 (inactive)	0.967 (inactive)	1.15 (inactive)	1.3 (inactive)	0.734 (inactive)	0.688	-0.267	-0.732 (inactive)	-0.736	-1.45	0.0985 (inactive)	-0.446 (inactive)	0.661 (inactive)
O=C1OCCC=C[C@H]2OC34C=CCN(Cc5ccccc5)C(=O)[C@H]3N(CCO)C(=O)[C@@H]4C12 (stereo not given in full)	-0.21	-1.5 (inactive)	0.768 (inactive)	-1.19 (inactive)	-2.28 (inactive)	1.27 (inactive)	0.627 (inactive)	0.47	-0.569	-0.525 (inactive)	-1.24	-1.92	-2.7 (inactive)	-0.618 (inactive)	-0.732 (inactive)
O=C(CS)NCCCCCNC(=O)[C@H]1C[C@H]2C(=O)N[C@@H](Cc3ccccc3)C(=O)N2[C@H]1c1ccc(O)cc1	0.0833	0.359 (inactive)	1.19 (inactive)	0.44 (inactive)	0.895 (inactive)	0.394 (inactive)	0.102 (inactive)	0.833	0.0123	0.818 (inactive)	-0.072	-0.0713	-2.65 (inactive)	-0.319 (inactive)	0.637 (inactive)
COc1ccc([Si](C)(C)[C@H]2[C@H](CCO)O[C@@]3(C(=O)N(Cc4ccc(N5CCCCC5=O)cc4)c4ccccc43)[C@@H]2C)cc1	-1.69	-1.07 (inactive)	-7.58 (inactive)	-5.37 (inactive)	2 (inactive)	2.18 (inactive)	-0.0822 (inactive)	-2.73	0.0223	0.125 (inactive)	0.81	-1.39	-4.54 (inactive)	-0.688 (inactive)	-0.167 (inactive)
CC(=O)NCCCC[C@@H]1NC(=O)[C@@H]2C[C@H](C(=O)NCCCCCNC(=O)CS)[C@H](c3ccc(O)cc3)N2C1=O	1.25	-0.774 (inactive)	1.19 (inactive)	-0.961 (inactive)	-3.21 (inactive)	2.5 (inactive)	2.03 (inactive)	0.833	-0.131	0.214 (inactive)	0.132	-0.59	-3.98 (inactive)	1.12 (inactive)	0.99 (inactive)
COCCOC(=O)N1C(=O)[C@@]2(c3cc(C#CCNC(N)=O)ccc31)[C@H](c1ccc(OCCO)cc1)N1[C@H](c3ccccc3)[C@H](c3ccccc3)OC(=O)[C@H]1[C@@H]2C(=O)N1CCCCCCC1	0.377	1.52 (inactive)	1.2 (inactive)	0.0238 (inactive)	2 (inactive)	-0.132 (inactive)	0.538 (inactive)	1.41	-0.0559	0.067 (inactive)	-0.26	-2.1	-11.3 (active)	0.174 (inactive)	0.272 (inactive)
NC(=O)NCC#Cc1ccc2c(c1)[C@]1(C(=O)N2)[C@H](C(=O)N2CCCCCCC2)[C@H]2C(=O)O[C@H](c3ccccc3)[C@H](c3ccccc3)N2[C@@H]1c1ccccc1OCCO	0.237	-0.643 (inactive)	1.4 (inactive)	-0.121 (inactive)	0.827 (inactive)	0.218 (inactive)	0.125 (inactive)	1.13	0.306	4.02 (inactive)	0.486	-1.83	4.43 (inactive)	0.323 (inactive)	0.671 (inactive)
Cc1ccc(S[C@]2(C(=O)O)CC(=O)N(Cc3ccccc3)[C@@H]2c2ccc(CO)cc2)cc1	1.06	-3.67 (inactive)	1.6 (inactive)	-0.891 (inactive)	-1.14 (inactive)	0.537 (inactive)	0.612 (inactive)	0.512	0.123	-0.242 (inactive)	-0.655	-0.254	-2.96 (inactive)	-0.947 (inactive)	-1.23 (inactive)
Cc1ccc(S[C@]2(C(=O)NCCCN(C)C)CC(=O)N(C3CCCCC3)[C@@H]2c2ccc(CO)cc2I)cc1	-1.37	-2.6 (inactive)	-7.69 (inactive)	0.895 (inactive)	1.25 (inactive)	-0.0999 (inactive)	-0.737 (inactive)	-5.11	-0.0636	-0.605 (inactive)	-0.697	-1.65	0.756 (inactive)	-0.212 (inactive)	-0.074 (inactive)
CN(C)C(=O)[C@@]1(Cc2ccccc2N=[N+]=[N-])N=C(c2ccc(OCCCO)cc2)O[C@H]1c1ccccc1CN=[N+]=[N-]	1.12	-1.4 (inactive)	-0.437 (inactive)	-0.812 (inactive)	-0.726 (inactive)	2.45 (inactive)	0.842 (inactive)	-1.67	0.229	0.0857 (inactive)	0.896	-2.25	-1.82 (inactive)	-0.554 (inactive)	-0.339 (inactive)
C=CCNC(=O)[C@H]1[C@@H]2C(=O)O[C@@H](c3ccccc3)[C@@H](c3ccccc3)N2[C@@H](c2ccccc2OCCO)[C@]12C(=O)N(C(=O)OCCOC)c1ccc(C#CCNC(N)=O)cc12	0.834	0.338 (inactive)	1.71 (inactive)	-1.11 (inactive)	1.04 (inactive)	0.845 (inactive)	1.06 (inactive)	1.72	-0.23	0.854 (inactive)	0.822	-1.87	-1.33 (inactive)	-0.267 (inactive)	-0.261 (inactive)
CC(C)CN1C(=O)[C@@]2(Cc3ccccc31)c1ccccc1C(=O)N(C1CCCCC1)[C@H]2c1ccc(CO)cc1	0.0515	-1.91 (inactive)	1.05 (inactive)	-2.88 (inactive)	-1.12 (inactive)	0.164 (inactive)	0.464 (inactive)	1.21	0.377	1.15 (inactive)	-0.906	-1.38	-0.429 (inactive)	-0.81 (inactive)	-1.17 (inactive)
C=C(COC)/C(=C/C[C@H](OC(C)=O)c1ccc(OCCO)cc1)c1cnc2ccccc2c1	0.807	-0.229 (inactive)	1.03 (inactive)	-2.82 (inactive)	1.65 (inactive)	1.2 (inactive)	0.805 (inactive)	1.03	-0.102	0.878 (inactive)	0.0356	-3.08	-3.6 (inactive)	-0.619 (inactive)	-0.632 (inactive)
O=C1c2ccccc2[C@](Cc2ccccc2I)(C(=O)NCC(F)(F)F)[C@H](c2ccc(CO)cc2)N1Cc1ccccc1C(F)(F)F	0.226	-1.29 (inactive)	1.13 (inactive)	-0.449 (inactive)	-0.719 (inactive)	0.775 (inactive)	0.23 (inactive)	1.69	-0.174	0.57 (inactive)	0.188	0.121	-2.47 (inactive)	-0.103 (inactive)	0.14 (inactive)
O=C1O[C@@H](c2ccccc2)[C@@H](c2ccccc2)N2[C@@H](c3ccc(O)cc3)[C@]3(C(=O)Nc4ccc(C#CC5(O)CCCCCC5)cc43)[C@@H](C(=O)Nc3nc4ccccc4s3)[C@H]12	0.527	-0.657 (inactive)	1.19 (inactive)	-0.067 (inactive)	0.74 (inactive)	0.597 (inactive)	0.946 (inactive)	0.88	-0.184	1.8 (inactive)	0.756	-0.697	-0.586 (inactive)	-0.44 (inactive)	-0.169 (inactive)
CCCC/C=C/[C@H]([C@@H](O)Cc1ccccc1)N(CC#Cc1ccccc1)Cc1ccccc1Br	1.65	-1.44 (inactive)	0.579 (inactive)	0.197 (inactive)	0.994 (inactive)	2.75 (inactive)	1.19 (inactive)	0.788	-0.039	0.227 (inactive)	-1.26	-0.972	0.453 (inactive)	-0.138 (inactive)	-0.0836 (inactive)
C=CCC(OC(C)=O)[C@@H]1[C@@H](N(Cc2cc3ccccc3o2)C(=O)Cc2ccc(F)cc2)c2cc(OCCCO)ccc2N1C(=O)c1ccc(-c2ccccc2)cc1 (stereo not given in full)	1.13	-0.588 (inactive)	-0.518 (inactive)	-0.177 (inactive)	-0.157 (inactive)	1.17 (inactive)	0.845 (inactive)	0.673	-0.332	-0.618 (inactive)	-0.666	-0.0101	-1.04 (inactive)	0.0934 (inactive)	0.192 (inactive)
CO[C@]12C=C(Br)[C@@H](C[C@@H]1c1ccccc1)[C@@]1(CO1)C2=O	0.418	-5.19 (inactive)	0.0036 (inactive)	1.03 (inactive)	-0.123 (inactive)	2.39 (inactive)	1.29 (inactive)	0.63	-0.142	0.484 (inactive)	0.521	-1.03	-0.507 (inactive)	-0.655 (inactive)	-0.337 (inactive)
CC(C)N1CC=CC23O[C@@H]4/C=C\CCCOC(=O)C4[C@H]2C(=O)N(CCO)[C@@H]3C1=O (stereo not given in full)	1.09	-1.71 (inactive)	0.998 (inactive)	-1.71 (inactive)	-2.54 (inactive)	2.2 (inactive)	2.25 (inactive)	0.855	-0.16	1.85 (inactive)	0.122	-0.348	-5.41 (inactive)	-1.32 (inactive)	-0.544 (inactive)
